The results in this text go back to PubChem BioAssay (NCATS).

SMILES strings stand for the structures. Inconclusive results are not listed. Active and inactive are the calls of the source. Unless noted, the call rests on the fitted dose curve; in most records, active means well fitted curve in the direction sought with a large enough effect; inconclusive means small, poorly fitted or top-dose-only effect, or another doubt; inactive means no such curve, though single readings can be large; an effect the other way counts as inactive or inconclusive.

Assay [1] is described as follows: High-throughput drug toxicity screening in the BPDCN cell line Cal-1 (AID 1224825; call rule not given here). The conditions noted are these: Cal-1 BPDCN cell viability, qHTS; at 45.8 µM (top of the series) unless noted. The method in brief: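 Exponentially growing Cal-1 cells, 500 per well in phenol red-free RPMI with 10% FBS, were exposed to compounds for 48 h at 37 °C, 5% CO2. Viability was read by CellTiter-Glo luminescence and normalised to DMSO (100%) and 9.2 uM bortezomib (0%).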
In general terms: qHTS replaces the single test concentration by a dilution series.

A short description of assay [2]: qHTS assay for measurement of the activity of small molecule inhibitors on Zika virus induced Caspase-3 activity in human iPSC derived neural progenitor cells (hNPCs) (AID 1224857). Further: % of control where 0% means no effect; nearly all actives have a fitted effect of over 65% in size. In short, it runs like this:
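After overnight (16–20 h) culture at 350 cells/well, hNPCs get compound, then ZIKV 2 FFU/cell one hour later. Six hours on, Caspase-Glo 3/7 is added and luminescence measured.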

Assay [3] in a line: qHTS assay for measurement of the activity of small molecule inhibitors on Zika virus induced Caspase-3 activity in human astrocytoma cells (AID 1224859).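 Further: plate controls were ZIKV-infected untreated cells for no effect and uninfected cells for full effect.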 The method in brief:
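Inhibition of Zika-induced caspase-3/7 activity: SNB-19 cells, 1 h compound pretreatment, ZIKV 2 FFU/cell for 6 h at 37 C, Caspase-Glo luminescence read-out.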

A short description of assay [4]: qHTS Screen of the MIPE 4.0 Collection Against Ewings Sarcoma (RDES) (AID 1259252).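 Further: 100% = DMSO-treated cells and 0% = medium-only wells without cells; nearly all actives have a fitted effect of over 35% in size.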 In short, it runs like this:
(§1)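 Measured: ATP luminescence (CellTiter-Glo) 10 min after reagent addition, following 48 h drug treatment. Relative luciferase units converted to percent activity, with no-cell wells as full and DMSO wells as zero inhibition.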

A short description of assay [5]: qHTS Screen of the MIPE 4.0 Collection Against Ewings Sarcoma (EW8) (AID 1259255).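 Further: 100% = DMSO-treated cells and 0% = medium-only wells without cells; nearly all actives have a fitted effect of over 35% in size.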 The method in brief:
as §1

Assay [6] is described as follows: qHTS assay to identify small molecule inhibitors of chordoma cells - UCH-2 (AID 1259356). Further: on the % scale 0 is the no-effect control and ±100 the full control effect.
Assay [7] can be described thus: P-glycoprotein substrates identified in KB-8-5-11 adenocarcinoma cell line, qHTS therapeutic library screen (AID 1346987). Further: nearly all actives have a fitted effect of over 65% in size. In short, it runs like this: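 Steps: plate 500 KB-8-5-11 cells/well in DMEM + 10% FCS (colchicine removed); pin compounds in dose-response; incubate 72 h, 37 degree C, 5% CO2; add CellTiter-Glo, 5 min; read luminescence.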
The nature of assay [8]: NS1 protein of Zika virus - qHTS assay to identify small molecule inhibitors in human HEK 293 cells (AID 1347053).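 Further: plate controls were infected untreated cells for no effect and uninfected cells for full effect; nearly all actives have a fitted effect of over 55% in size.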 In short, it runs like this:
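Following 20 h seeding, HEK 293 cells took compound, then 1 h later ZIKV MR766 (MOI = 0.5). Incubation ran 24 h at 37 C before TR-FRET detection of NS1; a drop in signal indicates inhibition.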

Assay [9] can be described thus: qHTS Screen of the MIPE 4.0 Collection Against Ewings Sarcoma (TC71) (AID 1259253).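 Further: 100% = DMSO-treated cells and 0% = medium-only wells without cells; nearly all actives have a fitted effect of over 40% in size.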 In short, it runs like this:
as §1

Assay [10] can be described thus: qHTS Screen of the MIPE 4.0 Collection Against Ewings Sarcoma (TC32) (AID 1259256). Further: nearly all actives have a fitted effect of over 45% in size. Further: potency means the concentration at half of the fitted maximal effect. In short, it runs like this:
as §1

Assay [11] can be described thus: qHTS assay to identify small molecule inhibitors of chordoma cells - UCH-1 (AID 1259355). Further: on the % scale 0 is the no-effect control and ±100 the full control effect; nearly all actives have a fitted effect of over 55% in size. The method in brief: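 Luminescent ATP read-out (CellTiter-Glo, 30min at room temperature) measured viability of UCH-1 cells exposed for 48hr to test drugs at 15 concentrations, co-dosed with a five-agent combination of auranofin, camptothecin, doxorubicin, rubitecan and topotecan.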

The nature of assay [12]: Natriuretic polypeptide receptor (hNpr1) antagonism - Pilot counterscreen GloSensor control cell line (AID 1347045; calls by dose curve; further: on the % scale 0 is the no-effect control and ±100 the full control effect). The method in brief:
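Luminescence was read before and 20 min after adding 50 uM SNP, which stimulates soluble guanylyl cyclase. The HEK293 cells expressing the GloSensor cGMP sensor had been preloaded with 2% reagent for 2 h and treated with compound.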

In assay [13] the target is Atrial natriuretic peptide receptor 1 (Homo sapiens) (UniProt P16066). The experiment in a line: Natriuretic polypeptide receptor (hNpr1) antagonism - Pilot screen (AID 1347049; calls by dose curve;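 further: agonist-evoked cGMP luminescence read 20 min after hNppA addition; on the % scale 0 is the no-effect control and ±100 the full control effect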). The method in brief:
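HEK293 cells co-expressing hNpr1 and the GloSensor pGS-40F cGMP luciferase sensor were preloaded with 2% GloSensor reagent for 2 h. Compounds were added for 30 min at room temperature, then cells were stimulated with 0.1 nM hNppA for 20 min before luminescence readout.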

Assay [14] addresses Atrial natriuretic peptide receptor 2 (Homo sapiens) (UniProt P20594). The assay can be described thus: Natriuretic polypeptide receptor (hNpr2) antagonism - Pilot subtype selectivity assay (AID 1347050; calls by dose curve; further: on the % scale 0 is the no-effect control and ±100 the full control effect). In short, it runs like this: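 cGMP-sensor HEK293/hNpr2 cells; 2% GloSensor reagent 2 h RT; compounds 30 min; baseline luminescence read; 1 nM hNppC agonist 20 min RT; final luminescence read by CCD camera. Antagonism = reduced post-agonist signal.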

For assay [15], the target named is T1, Tyrosine-protein phosphatase non-receptor type substrate 1 (Homo sapiens) + Leukocyte surface antigen CD47 (Homo sapiens) (UniProt P78324+Q08722). The assay can be described thus: CD47-SIRPalpha protein protein interaction - LANCE assay qHTS validation (AID 1347057; active means well fitted curve in the direction sought with a large enough effect in the signal ratio, with a control signal flat, not every such curve was filed as active; the % refers to the signal ratio; further: 0% is about no effect). The method in brief:
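First, His-tagged CD47 and Eu-labelled anti-His antibody met the compound for 30 min; next, site-specifically biotinylated SIRPalpha was added for 30 min; finally streptavidin-APC was added before reading the TR-FRET ratio.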
In general terms: TR-FRET usually uses a lanthanide donor and a delayed reading to cut background.

Assay [16] addresses T1, Tyrosine-protein phosphatase non-receptor type substrate 1 (Homo sapiens) + Leukocyte surface antigen CD47 (Homo sapiens). The assay can be described thus: CD47-SIRPalpha protein protein interaction - HTRF assay qHTS validation (AID 1347058; active means well fitted curve in the direction sought with a large enough effect in the signal ratio, not every such curve was filed as active; the % refers to the signal ratio;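 further: recombinant soluble extracellular CD47 with His tag and biotinylated SIRPalpha domains; 0% is about no effect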). The method in brief: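 TR-FRET read (Ch1/Ch2 ratio) of soluble extracellular CD47 and Avi-biotinylated SIRPalpha domains in PBS pH 7.4 with 0.05% IGEPAL; 7-point compound titration. Sequential 30 min room-temperature steps; non-biotinylated SIRPalpha as control inhibitor.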

The nature of assay [17]: P-glycoprotein substrates identified in KB-3-1 adenocarcinoma cell line, qHTS therapeutic library screen (AID 1346986). Further: nearly all actives have a fitted effect of over 60% in size. The conditions noted are these: KB-3-1 parental cells viability, CellTiter-Glo, 72 h; at 44.5 µM (top of the series) unless noted. In short, it runs like this:
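Resistance attributable to P-gp was assessed by comparing AC50 in KB-8-5-11 with parental KB-3-1 and by tariquidar reversal. Cells were exposed 72 h and viability read by CellTiter-Glo.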

Assay [18] is described as follows: Identifying Small Molecule Inhibitors of Pancreatic Cancer Stem Cells (SN12C, Adherent) (AID 1259358).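 Further: cell survival measured after 48 h of compound exposure.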 In short, it runs like this: (§2)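 After a 4 h attachment period, compounds were pinned into wells and cultures held 48 h under standard incubator conditions. Viability was then measured as CellTiter-Glo luminescence following 10 min at room temperature.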
Assay [19] is described as follows: Identifying Small Molecule Inhibitors of Pancreatic Cancer Stem Cells (SN12C, Spheroid) (AID 1259360).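 Further: 100% = DMSO-treated cells and 0% = wells without cells.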 The method in brief: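 Pre-formed 14-day tumor spheroids or adherent cells dosed and incubated 48 h, 37C, 5% CO2. Viability assessed by CellTiter-Glo.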
Assay [20] can be described thus: Identifying Small Molecule Inhibitors of Pancreatic Cancer Stem Cells (A278, Adherent) (AID 1259361).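 Further: 100% = DMSO-treated cells and 0% = cell-free media-only wells; nearly all actives have a fitted effect of over 35% in size.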 The method in brief:
as §2

Atrial natriuretic peptide receptor 1 (Homo sapiens), sequence (P16066 whole entry, looked up): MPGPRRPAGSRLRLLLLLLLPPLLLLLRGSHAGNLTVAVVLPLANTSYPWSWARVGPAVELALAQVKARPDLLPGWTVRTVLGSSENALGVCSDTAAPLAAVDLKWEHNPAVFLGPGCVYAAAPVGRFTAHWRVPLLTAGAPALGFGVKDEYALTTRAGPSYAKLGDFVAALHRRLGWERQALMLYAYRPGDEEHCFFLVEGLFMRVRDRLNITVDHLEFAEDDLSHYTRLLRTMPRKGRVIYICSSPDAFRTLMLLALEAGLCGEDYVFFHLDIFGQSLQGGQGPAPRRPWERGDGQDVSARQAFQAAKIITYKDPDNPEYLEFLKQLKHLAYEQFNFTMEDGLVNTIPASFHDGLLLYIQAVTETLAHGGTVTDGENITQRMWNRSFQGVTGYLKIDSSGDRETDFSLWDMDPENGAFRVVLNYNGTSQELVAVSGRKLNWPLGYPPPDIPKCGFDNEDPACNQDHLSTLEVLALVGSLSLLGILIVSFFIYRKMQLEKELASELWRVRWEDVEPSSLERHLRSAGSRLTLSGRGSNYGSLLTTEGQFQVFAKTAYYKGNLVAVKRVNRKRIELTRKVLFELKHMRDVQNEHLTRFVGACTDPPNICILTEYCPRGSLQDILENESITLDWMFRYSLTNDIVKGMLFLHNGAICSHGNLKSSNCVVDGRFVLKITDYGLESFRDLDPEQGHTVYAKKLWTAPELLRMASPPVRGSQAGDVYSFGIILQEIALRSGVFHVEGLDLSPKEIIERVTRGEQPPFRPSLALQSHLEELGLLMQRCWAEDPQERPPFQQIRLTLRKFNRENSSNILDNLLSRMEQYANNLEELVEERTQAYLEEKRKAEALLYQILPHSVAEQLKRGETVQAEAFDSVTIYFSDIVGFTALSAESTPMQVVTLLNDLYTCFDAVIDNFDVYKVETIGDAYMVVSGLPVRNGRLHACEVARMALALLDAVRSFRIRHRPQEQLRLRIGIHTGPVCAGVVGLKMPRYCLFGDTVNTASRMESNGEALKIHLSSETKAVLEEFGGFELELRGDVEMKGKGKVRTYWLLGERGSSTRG
Atrial natriuretic peptide receptor 2 (Homo sapiens), sequence (P20594 whole entry, looked up): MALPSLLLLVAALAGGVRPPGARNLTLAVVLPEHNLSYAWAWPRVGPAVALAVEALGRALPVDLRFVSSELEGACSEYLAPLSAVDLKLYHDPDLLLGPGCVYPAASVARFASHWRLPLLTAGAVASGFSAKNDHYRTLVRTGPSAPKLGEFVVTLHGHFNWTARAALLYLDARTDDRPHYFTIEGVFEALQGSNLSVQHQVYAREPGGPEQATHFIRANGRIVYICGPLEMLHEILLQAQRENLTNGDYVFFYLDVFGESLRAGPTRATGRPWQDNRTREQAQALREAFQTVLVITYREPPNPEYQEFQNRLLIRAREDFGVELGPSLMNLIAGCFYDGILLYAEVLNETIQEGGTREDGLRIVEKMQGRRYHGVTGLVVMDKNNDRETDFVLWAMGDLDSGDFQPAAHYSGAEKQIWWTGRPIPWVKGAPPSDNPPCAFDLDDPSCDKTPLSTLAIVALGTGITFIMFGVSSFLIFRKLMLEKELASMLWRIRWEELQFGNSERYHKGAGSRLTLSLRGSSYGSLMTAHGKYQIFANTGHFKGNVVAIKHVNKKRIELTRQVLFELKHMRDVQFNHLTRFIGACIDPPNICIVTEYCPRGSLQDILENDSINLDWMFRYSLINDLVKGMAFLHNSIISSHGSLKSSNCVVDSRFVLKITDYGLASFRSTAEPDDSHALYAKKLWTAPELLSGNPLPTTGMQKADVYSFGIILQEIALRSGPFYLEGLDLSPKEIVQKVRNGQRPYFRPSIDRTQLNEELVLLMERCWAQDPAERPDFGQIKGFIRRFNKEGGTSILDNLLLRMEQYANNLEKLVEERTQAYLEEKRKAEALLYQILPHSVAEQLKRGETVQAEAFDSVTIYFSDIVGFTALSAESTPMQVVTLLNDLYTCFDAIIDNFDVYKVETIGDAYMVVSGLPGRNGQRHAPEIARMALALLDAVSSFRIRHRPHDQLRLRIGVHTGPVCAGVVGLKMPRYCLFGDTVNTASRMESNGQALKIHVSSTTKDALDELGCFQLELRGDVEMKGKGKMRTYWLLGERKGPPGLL
T1 sequence (P78324 whole entry, looked up): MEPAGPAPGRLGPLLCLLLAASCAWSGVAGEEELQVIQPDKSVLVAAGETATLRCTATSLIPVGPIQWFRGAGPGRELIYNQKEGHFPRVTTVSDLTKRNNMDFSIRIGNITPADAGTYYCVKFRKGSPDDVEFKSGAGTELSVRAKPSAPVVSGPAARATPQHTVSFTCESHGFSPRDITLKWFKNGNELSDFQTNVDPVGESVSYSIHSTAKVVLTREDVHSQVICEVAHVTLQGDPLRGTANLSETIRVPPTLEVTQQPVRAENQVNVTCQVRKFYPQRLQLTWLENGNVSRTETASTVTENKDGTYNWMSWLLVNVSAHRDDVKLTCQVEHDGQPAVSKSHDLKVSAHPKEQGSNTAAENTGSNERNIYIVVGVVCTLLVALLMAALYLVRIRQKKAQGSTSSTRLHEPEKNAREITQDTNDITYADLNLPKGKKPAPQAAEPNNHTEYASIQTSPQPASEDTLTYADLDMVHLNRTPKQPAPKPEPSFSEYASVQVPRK
T1 sequence (Q08722 whole entry, looked up): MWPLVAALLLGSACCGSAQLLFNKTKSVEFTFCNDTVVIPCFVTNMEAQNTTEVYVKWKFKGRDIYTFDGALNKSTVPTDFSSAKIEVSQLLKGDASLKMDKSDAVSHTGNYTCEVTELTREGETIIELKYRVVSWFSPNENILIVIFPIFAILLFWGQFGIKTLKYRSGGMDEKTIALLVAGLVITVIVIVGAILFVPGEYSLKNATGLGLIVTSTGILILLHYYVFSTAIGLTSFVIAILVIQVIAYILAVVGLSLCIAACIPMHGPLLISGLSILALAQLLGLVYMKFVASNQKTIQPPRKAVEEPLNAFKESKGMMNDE

As to `CC(C)C[C@H](CN)CC(=O)O`, in [1], the viability (% of control) came to 132%. Besides, the compound was called inactive in [2], in [3], in assay [5], in [6] and in assay [8]. In addition, the Potency entry in [4] and in assay [7] was “inactive” in each case.

Turning to `CC(C)c1cccc(C(C)C)c1O`, in [1], the viability (% of control) came out at 113%. The compound was called inactive in [2], in assay [3], in assay [5], in assay [11], in assay [6] and in assay [12]. Besides, the call in [13], in [14], in assay [15] and in assay [16] was inactive. Also, the Potency entry in [4], in assay [9], in assay [10] and in assay [7] was “inactive” in each case.

Consider `C[C@]12CC[C@H]3[C@@H](CC[C@@]45O[C@H]4C(O)=C(C#N)C[C@]35C)[C@H]1CC[C@H]2O`, for which the viability (% of control) in [1] came out at 51.6%. Also, the compound was classed as inactive in assay [2] and in [3]. The Potency in [10] is 20.9 µM (active).

On to `C#C[C@]1(O)CC[C@H]2[C@@H]3CCC4=CC(=O)CC[C@]4(C)[C@H]3CC[C@@]21C`, for which the call in assay [2], in assay [3], in [11] and in assay [6] was inactive.

For `CC(C)(N)Cc1ccccc1Cl`, the call in assay [2] and in [3] was inactive.

Turning to `CCC1(c2ccc(N)cc2)CCC(=O)NC1=O` (centres undefined), the viability (% of control) in assay [1] was 111%. Further, the call in assay [2], in assay [3], in [5], in [11], in assay [6] and in assay [12] was inactive. Further, the compound was called inactive in [13], in [14], in assay [8], in assay [15] and in assay [16]. Further, the Potency result in assay [4], in [9], in assay [10] and in assay [7] was “inactive” in each case.

Regarding `CC(=O)OCC1=C(C(=O)O)N2C(=O)[C@@H](N)[C@H]2SC1`, the call in [2], in [3], in assay [11], in [6] and in assay [17] was inactive. Also, the Potency result in [7] is “inactive”.

`O=C(O)/C=C\C(=O)O`: the result in assay [2] was inactive.

Take `CC(Cc1ccccc1)NCCn1cnc2c1c(=O)n(C)c(=O)n2C` (centres undefined): the result in assay [2] and in assay [3] was inactive.

With `O=C(O)CCCc1ccc(N(CCCl)CCCl)cc1`, the viability (% of control) in assay [1] came to 11.8%. Also, the call in [2], in assay [3], in assay [11], in assay [6], in assay [17] and in [12] was inactive. Further, the outcome in assay [13] and in [14] was inactive. Also, the Potency result in assay [10] was “inactive”.

In the case of `CC(=O)NC1CCSC1=O` (centres undefined), the compound was classed as inactive in assay [2], in assay [3], in assay [11] and in assay [6].

With `NC(=O)CS(=O)C(c1ccccc1)c1ccccc1` (centres undefined), the call in assay [2], in assay [3], in [11] and in [6] was inactive.

On to `O=P1(N(CCCl)CCCl)NCCCO1` (centres undefined), for which the viability (% of control) in assay [1] is 104%. Moreover, the outcome in assay [2], in assay [3], in [5], in assay [11], in [6] and in assay [18] was inactive. Further, the call in assay [19], in assay [20], in assay [12], in assay [13], in [14] and in assay [8] was inactive. Moreover, the result in assay [15] and in assay [16] was inactive. In addition, the Potency entry in [9] and in assay [7] was “inactive” throughout. Also, in assay [10], the Potency was 0.0021 µM (active).
